# Source: PubChem BioAssay (several laboratories)
# Mtb hypoxia inh – inhibitors of hypoxia-regulated fluorescent reporter in Mycobacterium tuberculosis | 300,000 compounds, 0.1% hits | fluorescence inhibition, % (concentration not given with the values) | M. tuberculosis hypoxia-regulated fluorescent reporter, fluorescence; in the data active = fluorescence inhibition mostly above about 23%, no sharp cut-off; inactive = mostly below about 17%
# UGM FP inh – Mtb UDP-galactopyranose mutase inhibition; P9WIQ1; purified UGM, fluorescence polarization probe displacement; inhibition, % at 10 µM; 320,000 compounds, 0.06% hits; in the data active = inhibition above about 10%, passing the limit was not always enough
# Mtb FBA inh – Mtb fructose-bisphosphate aldolase inhibition; P9WQA3; 360,000 compounds, 2.3% hits; purified M. tuberculosis FBA, fluorescence read-out; inhibition, % at 1 µM
# FadD28 binding – blocks FadD28 binding to the bisubstrate probe; fluorescence polarization; inhibition, % at 12.5 µM; 360,000 compounds, 0.22% hits; AID 588549; in the data active = inhibition above about 8.5%, passing the limit was not always enough
# Rv3671c protease – Rv3671c (M. tuberculosis) protease inhibition; P9WHR9; inhibition, % at 5.96 µM; 320,000 compounds, 0.048% hits; AID 2606; in the data active = inhibition above about 38%;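 also: extracellular domain of Rv3671c used as enzyme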
# Target sequence (P9WHR9 whole entry, looked up, the tested form may be a part): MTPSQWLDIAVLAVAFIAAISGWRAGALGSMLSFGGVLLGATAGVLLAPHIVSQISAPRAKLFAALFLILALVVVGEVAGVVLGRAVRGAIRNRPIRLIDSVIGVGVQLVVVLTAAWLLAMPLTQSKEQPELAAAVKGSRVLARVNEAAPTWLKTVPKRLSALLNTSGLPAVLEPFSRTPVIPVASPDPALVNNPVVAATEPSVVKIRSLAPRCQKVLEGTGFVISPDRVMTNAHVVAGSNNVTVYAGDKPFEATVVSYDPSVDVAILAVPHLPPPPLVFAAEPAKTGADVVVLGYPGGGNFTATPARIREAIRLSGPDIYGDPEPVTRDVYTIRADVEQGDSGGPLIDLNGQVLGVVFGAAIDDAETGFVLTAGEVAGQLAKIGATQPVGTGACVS
# GDH-TPI counter-1 – inhibits GDH-TPI coupling enzymes, artifact for Mtb FBA screen; AID 588335; 360,000 compounds, 1.2% hits; GDH-TPI coupled enzyme counterscreen, NADH absorbance; inhibition, % at 4.8 µM; in the data active = inhibition above about 30%
# Mtb FBA confirm – confirmation of M. tuberculosis fructose-bisphosphate aldolase inhibitors; shares compounds with Mtb FBA inh; purified M. tuberculosis FBA, fluorescence read-out; inhibition, % at 1 µM; 5,600 compounds, 78% hits; AID 651616
# GDH-TPI counter-2 – counter-screen for M. tuberculosis FBA inhibitors: GDH-TPI coupled enzyme inhibition. 5,600 compounds, 81% hits. GDH-TPI coupled enzyme counterscreen, fluorescence. shares compounds with Mtb FBA inh. inhibition, % at 1 µM; in the data active = inhibition above about 10%
# Hits are given with their value; 0 = inactive; ? = inconclusive; - = not tested or not shown; + = active, no number. Rows were chosen to be rich in hits. Some 3.5% of all compounds tested hit in one or more screens of this group. Rule as the data show it, unless noted: active = inhibition above about 27%; inactive = the rest.
SMILES,Mtb hypoxia inh,UGM FP inh,Mtb FBA inh,FadD28 binding,Rv3671c protease,GDH-TPI counter-1,Mtb FBA confirm,GDH-TPI counter-2
CCn1c(C)csc1=NC(=S)Nc1ccccc1C,0,-,-,-,-,-,-,-
CC(O)C1CNC(=S)N1CCc1cccc(F)c1 (centres undefined),0,-,-,-,-,-,-,-
O=C(O)c1cccc(N/N=C/c2ccc(OC(F)(F)F)cc2)c1,-,0,0,?,0,0,-,-
CCN(CC)CCN1C(=O)c2ccccc2NC1c1cc(OC)c(OC)c(OC)c1 (centres undefined),0,0,107,0,0,0,+,+
CCOc1ccc(-c2cc(C(=O)N3CCN(C)CC3)c3ccccc3n2)cc1,0,0,92,0,0,0,0,0
COc1cc2c(cc1OC)CN(Cc1ccc(F)cc1)CC2,0,0,43,0,0,0,64,45
COc1ccc(OC)c(C=NNC(=O)c2cc3c(ccc4ccccc43)o2)c1,0,-,-,-,-,-,-,-
COc1ccccc1N=c1sc2ccccc2n1C,0,0,0,0,0,0,-,-
CCC(C)NC(=O)CSc1nc2c(sc(=S)n2Cc2ccco2)c(=O)n1-c1ccccc1 (centres undefined),0,0,0,0,0,0,-,-
CCOC(=O)N1CCC(NC(=O)c2ccc3c(c2)N(Cc2ccccc2)CCS3)CC1,-,0,28.0,0,0,0,65.3,62.4
O=C(c1ccc2ccccc2c1)C1CCCN(C(=O)c2cnccn2)C1 (centres undefined),0,0,0,0,0,0,-,-
CC(Oc1ccc(Cl)cc1Cl)C(=O)NCCN1CCOCC1 (centres undefined),0,0,0,0,0,0,-,-
CCN1C(=O)C2C(c3ccc(OC)cc3)N3C(=O)CN(CCOC)C(=O)[C@@]3(Cc3ccccc3)C2C1=O (some centres undefined),0,-,-,-,-,-,-,-
CCOC(=O)c1[nH]c2ccc(OC)cc2c1C(SCC(=O)O)c1ccc(C(F)(F)F)cc1 (centres undefined),0,0,55.0,-,0,0,131.6,84.7
CCCn1c2ccccc2c2nnc(SCC(=O)OCC)nc21,-,0,51.6,0,0,0,37.6,64.5
COC(CNC(=O)c1cccc(-n2c(=S)[nH]c3cc(Cl)ccc3c2=O)c1)OC,0,0,68,0,0,0,+,159
C[C@@H](NC(=O)c1coc(=O)c(Br)c1)c1ccccc1,-,0,81,0,0,33,72,52
COCC(=O)N(Cc1cc2ccc(C)cc2[nH]c1=O)c1ccc(OC)cc1,0,0,62,0,0,0,139,128
Cc1ccc(CN2CCSc3ccc(C(=O)NCc4ccccn4)cc32)cc1,0,0,66,0,0,0,97,67
COc1cccc(C=NNC(=O)CC(=O)NCCc2ccccc2)c1OC,0,-,-,-,-,-,-,-
COc1ccc2cc(C(=O)C3CCCN(C(=O)/C=C/c4ccccn4)C3)ccc2c1 (centres undefined),0,0,56.6,0,0,0,54.7,48.1
Cc1ccc(C(O)c2ncc(-c3cccc4ccccc34)[nH]2)cc1F (centres undefined),-,-,27.1,0,-,0,0,13.3
COC(=O)c1ccc(COc2ccc(C=NNc3nc(C)cc(=O)[nH]3)cc2)cc1,0,-,-,-,-,-,-,-
O=C1OCCN1C(=O)C1C(c2ccc(F)cc2)C(c2ccc(F)cc2)=NN1c1ccc(Br)cc1 (centres undefined),0,-,-,-,-,-,-,-
CCCCCCCn1c(=N)n(CC(O)c2ccco2)c2ccccc21 (centres undefined),0,0,0,0,0,0,-,-
SMILES,Mtb hypoxia inh,UGM FP inh,Mtb FBA inh,FadD28 binding,Rv3671c protease,GDH-TPI counter-1,Mtb FBA confirm,GDH-TPI counter-2
CC1=CC(c2ccc(Cl)cc2)n2nc(NS(=O)(=O)c3ccc(C)cc3)nc2N1 (centres undefined),0,0,80,0,0,0,68,63
O=C(NN=Cc1ccccn1)c1cc(-c2ccccc2)nc2ccccc12,0,-,-,-,-,-,-,-
O=C(Nc1ccc([N+](=O)[O-])cn1)c1ccc(Br)o1,0,0,95,0,0,0,0,0
COc1ccc2[nH]c(=O)cc(C(=O)O)c2c1,0,0,0,0,0,0,-,-
O=C(NCc1ccccn1)c1coc(=O)c(Br)c1,0,0,78,0,0,0,0,0
COc1ccc(N(C(=O)c2snc(C(N)=O)c2N)C(C(=O)NCc2ccccc2)c2ccc(O)cc2)cc1 (centres undefined),0,-,0,0,-,0,-,-
CCN1CCN(c2ccc(S(=O)(=O)N3CCCCC3)cc2NC(=O)/C=C/c2cc(OC)ccc2OC)CC1,0,0,0,0,0,0,-,-
O=C(C(=C([O-])c1ccccc1)[n+]1ccc2ccccc2c1)c1ccccc1,0,-,-,-,-,-,-,-
CC=CC(=O)N1CC2(CC(c3cccc(NC(=O)CC(c4ccccc4)c4ccccc4)c3)=NO2)CC1C(N)=O (centres undefined),0,-,-,-,-,-,-,-
CCCC(=O)N1CCN(c2nc(CC(C)C)c3c(c2C#N)CCC3)CC1,-,0,32,0,0,0,159,120
COc1ccc(/C=C2\OC(=O)c3c(OC)cccc32)cc1OC,0,0,30.4,0,0,0,124.8,96.6
COc1ccc(C2CC(c3ccncc3)=NN2c2ccc(S(N)(=O)=O)cc2)cc1 (centres undefined),0,-,68.4,0,-,0,108.6,87.6
COc1cc(C=NNC(=O)NC23CC4CC(CC(C4)C2)C3)ccc1O,0,-,-,-,-,-,-,-
CCCCn1c(=O)nc2n(-c3ccccc3C)c3ccccc3cc-2c1=O,0,0,61,0,0,0,+,+
O=C(CON=Cc1ccc2c(c1)OCO2)Nc1cccc(Br)c1,0,-,-,-,-,-,-,-
CC1OC23CCCCC2C(C#N)(C(=N)O3)C1(C#N)C#N (centres undefined),0,0,0,0,0,0,-,-
Clc1cccc(-c2ccc(C=Nn3cnnc3)o2)c1,0,-,-,-,-,-,-,-
O=C(NN=Cc1cccc([N+](=O)[O-])c1)c1ccncc1,0,-,-,-,-,-,-,-
NC(=O)CSc1nnc2ccc(-c3ccco3)nn12,-,0,0,0,0,0,-,-
O=C(O)CCS(=O)(=O)c1nc(-c2cccs2)cc(C(F)(F)F)n1,0,0,38.0,0,0,31.2,196.5,128.3
COc1ccc(C2C=CCN(S(=O)(=O)C=Cc3ccccc3)C(C)C(=O)N2Cc2ccc(F)cc2)cc1 (centres undefined),0,-,-,-,-,-,-,-
Oc1ccccc1C=N[n+]1ccccc1,0,-,-,-,-,-,-,-
COc1ccccc1-c1cc(-c2ccc(O)cc2)nc(N)c1C#N,0,0,66,0,0,0,140,109
COc1ccccc1Cn1c(/C=C/c2ccccc2)nc2ccccc21,0,-,65,0,0,0,98,77
O=C(Nc1ccc2c(c1)OCO2)C1Cc2c(-c3ccncc3)ccnc2O1 (centres undefined),-,-,0,0,-,0,-,-
SMILES,Mtb hypoxia inh,UGM FP inh,Mtb FBA inh,FadD28 binding,Rv3671c protease,GDH-TPI counter-1,Mtb FBA confirm,GDH-TPI counter-2
COc1ccccc1/C=N/N=C(/N)N[N+](=O)[O-],-,0,0,0,0,0,-,-
CCN1CCCC1Cn1cnc2c([nH]c3ccc(OC)cc32)c1=O (centres undefined),0,0,57.3,0,0,0,156.6,125.5
c1ccc(Oc2ccc(-c3ccn[nH]3)cc2)cc1,0,0,0,0,0,0,-,-
CC1CCCCN1Cc1c(O)ccc2c(=O)c(-c3ccc(Cl)cc3Cl)coc12 (centres undefined),0,0,61.7,0,0,0,+,+
COc1ccc2oc(C(=O)OCC(=O)N3CCCC(C)C3)c(C)c2c1 (centres undefined),0,0,62.7,0,0,0,61.2,55.0
CCCc1cc(=O)oc2cc(C)cc(OCC(=O)NCCN3CCOCC3)c12,0,0,66.5,0,0,0,0,0
O=C(c1cnccn1)N(c1ccccc1)C1(C(=O)NC2CCCCC2)CCCCC1,0,0,30.4,0,0,0,29.1,17.9
